Results on 14 molecules are retold here after PubChem BioAssay.

Test [1] is described as follows: inhibitors of TNFa-induced NFkB p65 translocation, primary screen, imaging, HUVEC, MLSMR starter and 10KST1 sets (AID 438;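 active = inhibition above 20% together with a positive visual image hit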;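 note: compound added about 3h40 before a 20 min TNFalpha stimulation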;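 for inhibition: signal is the nuclear over cytoplasmic p65 intensity ratio per well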). To be noted: HUVEC TNFa-induced p65 nuclear translocation; cell count: measured here: nuclei count (cytotoxicity indicator), at 2.08 µM; inhibition: at 2 µM, stronger effect = higher value, 0% TNFa-plus-vehicle, 100% no-TNFa wells.
Test [2] can be described thus: reduction of polyQ htt aggregates in cells – imaging, exon1htt(103Q)mCFP cells, high-content imaging, primary screen (AID 483;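 active = visual image review flags a hit and inhibition of aggregation exceeds 20%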;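 note: compound exposure lasted 3 days before fixation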;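 for nuclei count: percent of the per-plate median nuclei count of sample wells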). To be noted: exon1htt(103Q)mCFP cell line, aggregate imaging, at 2 µM; inhibition of aggregation: stronger effect = higher value; nuclei count: measured here: cell count, toxicity.
The nature of test [3]: endothelial E-selectin expression blockers – imaging, HUVEC, immunofluorescence, MLSMR starter and 10KST1 sets, primary screen (AID 487).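 For inhibition: signal is fraction of cell area covered by stained E-selectin grains.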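 For nuclei count: 100% = median nuclei count of all wells on the same plate.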 To be noted: HUVEC TNFalpha-induced E-selectin immunofluorescence imaging, at 2 µM; inhibition: stronger effect = higher value; nuclei count: measured here: cell number, toxicity.
Test [4] addresses Voltage-gated potassium channel subunit beta-2 (Rattus norvegicus) (UniProt P62483). Put plainly: inhibitors of rat Kvbeta2 reductase activity – biochemical, NADPH fluorescence, primary screen (AID 622;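 active = fluorescence slope higher than the sample average by over 3 SD, cut at about -0.22 in these data, passing the limit was not always enough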;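 note: slope of raw intensity against log time taken from 70 to 1610 s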). The note with it: recombinant KvBeta, 4-cyanobenzaldehyde reduction, at 10 µM, stronger effect = higher value.
The target is the same in test [5]. Put plainly: enhancers of rat Kvbeta2 NADPH turnover – biochemical, NADPH fluorescence, primary screen (AID 623;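 active = NADPH fluorescence slope more negative than the mean of all samples by about 3 SD, 99.7% confidence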;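 note: fluorescence intensity change per second fitted from 20 to 320 s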). The note with it: Recombinant KvBeta, NADPH fluorescence decrease slope, 10 min; at 10 µM; stronger effect = lower value.
Test [6] deals with Alpha-2C adrenergic receptor (Homo sapiens) (UniProt P18825). Put plainly: compounds altering alpha2C-coupled GIRK flux – cell-based, HEK293 alpha2C/GIRK1/2, thallium flux, primary screen (AID 624;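 active = fluorescence slope after compound addition differing from the mean of all screened samples at 99.7% confidence, in either direction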;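 note: slope of fluorescence ratio to pre-addition baseline per second over 15 to 24 s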). To be noted: thallium flux BTC fluorescence, at 10 µM, actives lie on both sides.
Alpha-2C adrenergic receptor (Homo sapiens), sequence (P18825 whole entry, looked up): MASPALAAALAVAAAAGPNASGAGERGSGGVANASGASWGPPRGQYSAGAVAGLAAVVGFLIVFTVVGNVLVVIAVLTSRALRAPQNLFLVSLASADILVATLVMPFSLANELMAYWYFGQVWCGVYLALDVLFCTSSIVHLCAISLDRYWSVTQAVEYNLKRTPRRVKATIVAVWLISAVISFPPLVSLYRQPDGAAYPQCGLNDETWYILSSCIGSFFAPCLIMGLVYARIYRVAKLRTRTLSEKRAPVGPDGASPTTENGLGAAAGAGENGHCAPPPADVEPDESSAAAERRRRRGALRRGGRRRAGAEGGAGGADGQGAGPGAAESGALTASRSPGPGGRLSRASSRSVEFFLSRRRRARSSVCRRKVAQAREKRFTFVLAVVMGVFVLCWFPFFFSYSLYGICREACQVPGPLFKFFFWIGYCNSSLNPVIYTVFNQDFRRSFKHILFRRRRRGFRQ
The nature of test [7]: blockers of RIG-like receptor reporter activation – cell-based, Sendai virus stimulus, luciferase, 10K MLSCN set, TLR/RLR signaling modifier project, primary screen (AID 602276;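 active = inhibition at or above 50% at 10 µM; inactive = inhibition below 50%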;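 note: firefly luciferase from ISG56 promoter only with Renilla not read in this screen; 0% = Sendai virus plus DMSO and 100% = medium plus DMSO without virus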). To be noted: HEK293 RL24 IRF3 luciferase reporter, at 10 µM, stronger effect = higher value.
Test [8] is described as follows: TLR3 IRF3 reporter activation blockers – cell-based, poly I:C stimulus, luciferase, 10K MLSCN set, primary screen (AID 602277;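 active = inhibition of the reporter signal at or above 50%; inactive = inhibition below 50%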). To be noted: HEK293-TLR3 RL24 IRF3 luciferase reporter, at 10 µM, stronger effect = higher value.

Structures are written as SMILES. Active and inactive are the calls of the source.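 Rule for the calls, unless noted: active = visually confirmed hit in the image check and inhibition above 20%; inconclusive = visually confirmed hit but inhibition not above 20%; inactive = no visual hit in the image check.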

Voltage-gated potassium channel subunit beta-2 (Rattus norvegicus), sequence (P62483 whole entry, looked up): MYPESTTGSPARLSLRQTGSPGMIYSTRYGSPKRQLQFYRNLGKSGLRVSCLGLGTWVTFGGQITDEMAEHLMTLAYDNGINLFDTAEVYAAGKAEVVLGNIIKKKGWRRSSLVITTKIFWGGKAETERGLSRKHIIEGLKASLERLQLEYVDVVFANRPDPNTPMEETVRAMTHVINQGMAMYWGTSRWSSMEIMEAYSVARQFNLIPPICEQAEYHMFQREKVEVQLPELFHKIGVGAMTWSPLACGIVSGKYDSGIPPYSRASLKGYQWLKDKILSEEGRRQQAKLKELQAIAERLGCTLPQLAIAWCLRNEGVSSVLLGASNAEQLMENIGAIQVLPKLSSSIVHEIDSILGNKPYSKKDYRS

The inhibition is the change of the read-out against control, counted positive when it falls. Consider `CCCC(c1nnnn1Cc1ccc(OC)cc1)N1CCN(c2ccccc2OC)CC1` (centres undefined), for which, in test [1], the cell count worked out at 257. Besides, the inhibition in test [1] was 12.3% (inactive); in test [3] it was -14.7% (inactive); in test [7], 10.6% (inactive); in test [8] it was 23.6% (inactive). In test [2], the inhibition of aggregation is -3.4% (inactive). Moreover, the nuclei count in test [2] is 101%; in test [3] it was 82.7%. Also, the fluorescence slope in test [4] is -0.433 (inactive). Further, the NADPH fluorescence slope in test [5] is -0.000141 (inactive). The slope in test [6] was 0.00492 (inactive).

Take `COC(=O)Nc1ccccc1C(=O)N1CCCCC1`: the cell count in test [1] is 403. Besides, the inhibition in test [1] was 9.9% (inactive); in test [3] it was -25.5% (inactive); in test [7] it was 6.49% (inactive); in test [8] it was 13.9% (inactive). For the same molecule, the inhibition of aggregation in test [2] was 4% (inactive). Further, the nuclei count amounted to 120% in test [2] and 112% in test [3]. Moreover, the fluorescence slope in test [4] is -0.597 (inactive). For the same molecule, the NADPH fluorescence slope in test [5] was -8.5e-07 (inactive). The slope in test [6] was 0.00473 (inactive).

With `COc1cccc(-n2ccnc2SCC(=O)N2CCc3ccccc32)c1`, in test [1], the cell count came out at 565. The inhibition is -7.6% (inactive) in test [1], 1.1% (inactive) in test [3], -3.01% (inactive) in test [7] and -5.47% (inactive) in test [8]. Moreover, in test [2], the inhibition of aggregation was 3% (inactive). Moreover, the nuclei count in test [2] was 108%; in test [3], 89.7%. Moreover, the fluorescence slope in test [4] is -0.536 (inactive). Besides, the NADPH fluorescence slope in test [5] is -1e-05 (inactive). For the same molecule, the slope in test [6] was 0.00609 (inactive).

On to `Cc1cc(NC(=O)c2cc3ccccc3o2)cc(C)c1OCC(=O)N1CCOCC1`, for which the cell count in test [1] was 388. The inhibition in test [1] was 7.3% (inactive); in test [3] it was -11.8% (inactive); in test [7] it was -1.27% (inactive); in test [8], -52% (inactive). In addition, the inhibition of aggregation in test [2] was -7% (inactive). The nuclei count in test [2] was 121%; in test [3], 115%. Moreover, the fluorescence slope in test [4] is -0.526 (inactive). Further, in test [5], the NADPH fluorescence slope is -4.4e-05 (inactive). Also, the slope in test [6] was 0.00621 (inactive).

In the case of `CCOC(=O)c1ccc(NC(=O)COc2ccc(-n3cnnn3)cc2)cc1`, the cell count in test [1] was determined as 354. Besides, the inhibition in test [1] was -0.5% (inactive); in test [3], 5% (inactive); in test [7] it was 1.41% (inactive); in test [8], 11.4% (inactive). Further, the inhibition of aggregation in test [2] is -2.9% (inactive). The nuclei count in test [2] worked out at 60.6%; in test [3] it was 102%. Besides, in test [4], the fluorescence slope was -0.405 (inactive). Besides, the NADPH fluorescence slope in test [5] is -1.2e-05 (inactive). Also, the slope in test [6] was 0.00538 (inactive).

As to `CN(Cc1ccccc1)S(=O)(=O)c1ccc(S(=O)(=O)N2CCN(CCC#N)CC2)cc1`, in test [1], the cell count amounted to 687. Moreover, the inhibition in test [1] was -6.9% (inactive); in test [3] it was -50.4% (inactive); in test [7] it was -12% (inactive); in test [8], 11.4% (inactive). For the same molecule, the inhibition of aggregation in test [2] is -13.6% (inactive). Further, the figures for the nuclei count in test [2] and in test [3] were 111% and 125%, respectively. For the same molecule, in test [4], the fluorescence slope was -0.626 (inactive). Also, the NADPH fluorescence slope in test [5] was -2.8e-05 (inactive). For the same molecule, the slope in test [6] was 0.00717 (inactive).

Regarding `CN1C(=O)C(CC(=O)N2CCN(C(c3ccccc3)c3ccccc3)CC2)N(C)C1=O` (centres undefined), in test [1], the cell count came to 281. In addition, the inhibition is -2.3% (inactive) in test [1], 20.6% (inactive) in test [3], 1.7% (inactive) in test [7] and 22.8% (inactive) in test [8]. In addition, the inhibition of aggregation in test [2] was 9.8% (inactive). Also, the nuclei count stood at 97.2% in test [2] and 118% in test [3]. The fluorescence slope in test [4] is -0.288 (inactive). Besides, the NADPH fluorescence slope in test [5] was 5.9e-06 (inactive). The slope in test [6] was 0.00745 (inactive).

With `Cc1ccc2c(c1C)NC(=O)C2(O)CC(=O)c1ccc2c(c1)OCO2` (centres undefined), in test [1], the cell count turned out to be 788. Besides, the inhibition is 0.6% (inactive) in test [1], -44% (inactive) in test [3], 11.2% (inactive) in test [7] and 25.3% (inactive) in test [8]. Also, in test [2], the inhibition of aggregation was 34.5% (inactive). Further, the nuclei count in test [2] came out at 96.2%; in test [3] it was 110%. In addition, the fluorescence slope in test [4] was -0.472 (inactive). In test [5], the NADPH fluorescence slope was -5.3e-05 (inactive). Further, the slope in test [6] was 0.00591 (inactive).

For `COc1ccc(C/C(N)=N/n2cnnc2)cc1Cl`, the cell count in test [1] is 356. The inhibition in test [1] was -3.8% (inactive); in test [3] it was -14.7% (inactive); in test [7] it was 6.09% (inactive); in test [8] it was 35.6% (inactive). The inhibition of aggregation in test [2] is -13.5% (inactive). The nuclei count came out at 99.1% in test [2] and 107% in test [3]. In addition, in test [4], the fluorescence slope was -0.447 (inactive). Moreover, the NADPH fluorescence slope in test [5] is -3.3e-05 (inactive). Further, the slope in test [6] was 0.00222 (inactive).

For the molecule `COc1cc(C(=O)Nc2cccc(-c3nc4cc(C)ccc4o3)c2)cc(OC)c1OC`, the cell count in test [1] is 507. The inhibition was 7% (inactive) in test [1], -126% (inactive) in test [3], 0.465% (inactive) in test [7] and -22.5% (inactive) in test [8]. In test [2], the inhibition of aggregation was -1.2% (inactive). Further, the nuclei count was 90.7% in test [2] and 126% in test [3]. For the same molecule, in test [4], the fluorescence slope was -0.582 (inactive). Moreover, the NADPH fluorescence slope in test [5] was -3.2e-05 (inactive). The slope in test [6] was 0.0093 (inactive).

`COC(=O)C(C)Sc1nc2c(c(=O)n1-c1ccccc1)SCC2` (centres undefined): in test [1], the cell count turned out to be 330. For the same molecule, the inhibition was -1.4% (inactive) in test [1], -51.5% (inactive) in test [3], 7.35% (inactive) in test [7] and 13.2% (inactive) in test [8]. The inhibition of aggregation in test [2] was -6.6% (inactive). The nuclei count in test [2] amounted to 113%; in test [3] it was 150%. Besides, in test [4], the fluorescence slope is -0.523 (inactive). Besides, in test [5], the NADPH fluorescence slope was -7.6e-05 (inactive). For the same molecule, in test [6], the slope is 0.00467 (inactive).

For `CCN(CCO)C(=O)CC(c1ccccc1)c1cc(Br)ccc1O` (centres undefined), the cell count in test [1] was determined as 357. Also, the inhibition was 15% (inactive) in test [1], -31.9% (inactive) in test [3], 13.1% (inactive) in test [7] and 20.3% (inactive) in test [8]. Also, the inhibition of aggregation in test [2] was -0.8% (inactive). Also, the nuclei count in test [2] and in test [3] was 102% each time. Besides, the fluorescence slope in test [4] is -0.331 (inactive). Besides, the NADPH fluorescence slope in test [5] was -6.1e-05 (inactive). In addition, the slope in test [6] is 0.00761 (inactive).

For `COc1ccc(-c2cc(C(F)(F)F)n3ncc(C(=O)NCC4CCCO4)c3n2)cc1` (centres undefined), in test [1], the cell count was 669. Further, the inhibition is 6.7% (inactive) in test [1], 57.7% (inactive) in test [3], 13.6% (inactive) in test [7] and 25.3% (inactive) in test [8]. Further, the inhibition of aggregation in test [2] is -1% (inactive). Moreover, the nuclei count in test [2] turned out to be 67.5%; in test [3], 95.2%. In addition, the fluorescence slope in test [4] is -0.00373 (active). Besides, the NADPH fluorescence slope in test [5] was 2e-06 (inactive). Further, the slope in test [6] is 0.00552 (inactive).

On to `COc1ccc(C(=O)Nc2ccc(S(=O)(=O)Nc3onc(C)c3C)cc2)cc1`, for which the cell count in test [1] came to 501. The inhibition in test [1] is 3.7% (inactive); in test [3], 16.1% (inactive); in test [7], 4.94% (inactive); in test [8] it was 2% (inactive). Besides, in test [2], the inhibition of aggregation was -4.3% (inactive). The nuclei count amounted to 110% in test [2] and 111% in test [3]. Further, the fluorescence slope in test [4] was -0.354 (inactive). The NADPH fluorescence slope in test [5] is -5.4e-05 (inactive). Moreover, the slope in test [6] was 0.00607 (inactive).
